In paper PMC7862700, “An all-to-all approach to the identification of sequence-specific readers for epigenetic DNA modifications on cytosine”:

What was measured:
Experiment in all cases: DAPPL (digital affinity profiling via proximity ligation, sequencing); 10 mM Tris-HCl pH 7.5, 50 mM NaCl, 1 mM DTT, 4% glycerol, room temperature, 30 min; GST-TFs on glutathione beads, 16-mer random dsDNA library, 0.1% formaldehyde crosslink after washing; high values mean tight binding
FEV = biological target: T1, FEV (Homo sapiens, UniProt Q99581 1-238); conditions: protein: recombinant; tags: N-terminal GST; dsDNA, one strand shown
T1 sequence: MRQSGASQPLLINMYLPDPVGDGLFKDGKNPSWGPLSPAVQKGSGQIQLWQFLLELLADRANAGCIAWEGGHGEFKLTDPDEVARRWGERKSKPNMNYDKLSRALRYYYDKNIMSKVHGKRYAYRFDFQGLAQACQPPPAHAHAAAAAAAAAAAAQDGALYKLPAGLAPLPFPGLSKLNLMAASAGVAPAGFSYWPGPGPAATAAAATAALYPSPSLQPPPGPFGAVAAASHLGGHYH
Outline: (§1)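 Pools of DNA-barcoded human transcription factors, expressed in yeast as GST fusions on glutathione beads and combined with a tag-only sample, were incubated with 200 nmole of a 16-mer random double-stranded DNA library. Incubation took 30 min at room temperature in Tris/NaCl/DTT/glycerol buffer and was followed by washing, 0.1% formaldehyde crosslinking, proximity ligation (BsaI/T4 ligase, 1 h, 37 °C), PCR amplification and sequencing on an Illumina NextSeq500. Binding signal is the ratio of a hexamer's read frequency for a factor to its frequency for the tag-only sample.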

ETV5 = ETV5 (Homo sapiens, UniProt P41161 1-510); conditions: protein: recombinant; tags: N-terminal GST; dsDNA, one strand shown
Chain of ETV5 (P41161 whole entry): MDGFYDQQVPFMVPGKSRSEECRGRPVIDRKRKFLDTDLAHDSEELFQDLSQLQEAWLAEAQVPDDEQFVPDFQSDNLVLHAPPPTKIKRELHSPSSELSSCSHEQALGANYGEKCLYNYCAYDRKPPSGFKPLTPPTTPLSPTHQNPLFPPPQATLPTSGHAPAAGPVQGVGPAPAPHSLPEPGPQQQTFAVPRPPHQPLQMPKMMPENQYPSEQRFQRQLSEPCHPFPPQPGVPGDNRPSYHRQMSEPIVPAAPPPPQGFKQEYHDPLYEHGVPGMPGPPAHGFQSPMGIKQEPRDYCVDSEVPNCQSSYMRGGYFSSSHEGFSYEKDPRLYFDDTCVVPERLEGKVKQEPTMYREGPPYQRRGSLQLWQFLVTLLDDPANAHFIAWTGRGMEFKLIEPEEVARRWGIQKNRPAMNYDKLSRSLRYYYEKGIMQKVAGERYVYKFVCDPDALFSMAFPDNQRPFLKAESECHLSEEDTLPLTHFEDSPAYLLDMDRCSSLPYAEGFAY
Outline: as §1

HSF1 = HSF1 (Homo sapiens, UniProt Q00613 1-529); conditions: protein: recombinant; tags: N-terminal GST; chain copies: 3; dsDNA, one strand shown
Chain of HSF1 (Q00613 whole entry): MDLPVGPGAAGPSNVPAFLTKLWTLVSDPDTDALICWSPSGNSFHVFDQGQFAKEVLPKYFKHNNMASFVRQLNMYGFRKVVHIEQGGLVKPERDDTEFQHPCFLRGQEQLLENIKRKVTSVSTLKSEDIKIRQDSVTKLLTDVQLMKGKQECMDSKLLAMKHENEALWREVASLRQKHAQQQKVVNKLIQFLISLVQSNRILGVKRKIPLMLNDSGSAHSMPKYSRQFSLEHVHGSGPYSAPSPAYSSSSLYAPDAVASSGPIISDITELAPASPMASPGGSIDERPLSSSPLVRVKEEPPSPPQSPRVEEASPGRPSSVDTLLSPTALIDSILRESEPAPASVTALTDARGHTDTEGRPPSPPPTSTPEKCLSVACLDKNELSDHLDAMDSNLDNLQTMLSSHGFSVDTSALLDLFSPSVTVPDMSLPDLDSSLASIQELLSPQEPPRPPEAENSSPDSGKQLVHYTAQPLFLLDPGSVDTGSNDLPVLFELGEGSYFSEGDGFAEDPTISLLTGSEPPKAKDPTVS
Outline: as §1

SPIC = biological target: T2, SPIC (Homo sapiens, UniProt Q8N5J4 1-248); conditions: protein: recombinant; tags: N-terminal GST; dsDNA, one strand shown
T2 sequence: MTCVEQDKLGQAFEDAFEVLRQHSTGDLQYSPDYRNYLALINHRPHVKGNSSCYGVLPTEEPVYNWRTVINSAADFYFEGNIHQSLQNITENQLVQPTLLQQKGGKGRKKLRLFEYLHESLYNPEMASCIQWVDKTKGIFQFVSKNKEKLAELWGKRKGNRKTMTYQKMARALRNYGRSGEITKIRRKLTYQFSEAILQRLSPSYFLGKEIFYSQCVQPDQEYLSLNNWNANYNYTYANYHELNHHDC
Outline: as §1

ELF4 = ELF4 (Homo sapiens, UniProt Q99607 1-663); conditions: protein: recombinant; tags: N-terminal GST; dsDNA, one strand shown
Chain of ELF4 (Q99607 whole entry): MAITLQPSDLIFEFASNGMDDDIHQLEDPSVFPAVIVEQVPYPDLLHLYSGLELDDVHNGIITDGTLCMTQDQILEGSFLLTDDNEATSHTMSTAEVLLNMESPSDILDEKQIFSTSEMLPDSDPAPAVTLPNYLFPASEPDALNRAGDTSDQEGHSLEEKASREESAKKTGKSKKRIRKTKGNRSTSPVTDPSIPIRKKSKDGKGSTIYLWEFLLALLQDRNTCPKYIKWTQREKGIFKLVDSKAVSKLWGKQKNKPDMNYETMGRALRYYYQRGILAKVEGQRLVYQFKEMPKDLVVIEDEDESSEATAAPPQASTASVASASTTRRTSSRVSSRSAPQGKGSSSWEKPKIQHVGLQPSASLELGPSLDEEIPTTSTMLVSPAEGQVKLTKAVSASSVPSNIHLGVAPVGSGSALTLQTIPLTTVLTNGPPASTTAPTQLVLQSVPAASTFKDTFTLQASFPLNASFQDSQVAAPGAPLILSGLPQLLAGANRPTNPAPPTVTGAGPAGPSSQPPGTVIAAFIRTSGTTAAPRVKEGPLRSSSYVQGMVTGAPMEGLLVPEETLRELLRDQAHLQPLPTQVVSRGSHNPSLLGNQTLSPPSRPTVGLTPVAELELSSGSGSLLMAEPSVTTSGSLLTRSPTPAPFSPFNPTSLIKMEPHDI
Outline: as §1

ELK4 = biological target: T3, ELK4 (Homo sapiens, UniProt P28324-2 1-405); conditions: protein: recombinant; tags: N-terminal GST; dsDNA, one strand shown
T3 sequence: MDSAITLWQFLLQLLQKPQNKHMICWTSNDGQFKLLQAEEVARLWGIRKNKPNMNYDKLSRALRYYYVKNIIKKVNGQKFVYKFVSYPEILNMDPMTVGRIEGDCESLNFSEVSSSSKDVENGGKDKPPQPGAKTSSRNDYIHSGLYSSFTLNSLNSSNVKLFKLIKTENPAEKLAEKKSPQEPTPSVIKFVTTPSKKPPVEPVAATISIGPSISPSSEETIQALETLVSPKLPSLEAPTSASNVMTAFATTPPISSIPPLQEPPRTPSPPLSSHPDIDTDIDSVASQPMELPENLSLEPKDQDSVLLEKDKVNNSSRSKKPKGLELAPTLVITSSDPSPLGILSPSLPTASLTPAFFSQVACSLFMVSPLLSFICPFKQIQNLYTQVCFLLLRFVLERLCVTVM
Outline: as §1

ETV2 = biological target: T4, ETV2 (Homo sapiens, UniProt O00321 1-342); conditions: protein: recombinant; tags: N-terminal GST; dsDNA, one strand shown
T4 sequence: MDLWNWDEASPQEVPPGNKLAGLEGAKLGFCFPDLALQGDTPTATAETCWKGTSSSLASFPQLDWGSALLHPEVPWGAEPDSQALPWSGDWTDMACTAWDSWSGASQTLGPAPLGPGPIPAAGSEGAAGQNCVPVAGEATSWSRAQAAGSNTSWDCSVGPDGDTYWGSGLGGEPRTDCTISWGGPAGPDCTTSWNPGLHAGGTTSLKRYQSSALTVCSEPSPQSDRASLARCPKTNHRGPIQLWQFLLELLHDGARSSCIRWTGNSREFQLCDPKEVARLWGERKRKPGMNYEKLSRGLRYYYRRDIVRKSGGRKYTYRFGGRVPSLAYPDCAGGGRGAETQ
Outline: as §1

ELF3 = biological target: T5, ELF3 (Homo sapiens, UniProt P78545 1-371); conditions: protein: recombinant; tags: N-terminal GST; dsDNA, one strand shown
T5 sequence: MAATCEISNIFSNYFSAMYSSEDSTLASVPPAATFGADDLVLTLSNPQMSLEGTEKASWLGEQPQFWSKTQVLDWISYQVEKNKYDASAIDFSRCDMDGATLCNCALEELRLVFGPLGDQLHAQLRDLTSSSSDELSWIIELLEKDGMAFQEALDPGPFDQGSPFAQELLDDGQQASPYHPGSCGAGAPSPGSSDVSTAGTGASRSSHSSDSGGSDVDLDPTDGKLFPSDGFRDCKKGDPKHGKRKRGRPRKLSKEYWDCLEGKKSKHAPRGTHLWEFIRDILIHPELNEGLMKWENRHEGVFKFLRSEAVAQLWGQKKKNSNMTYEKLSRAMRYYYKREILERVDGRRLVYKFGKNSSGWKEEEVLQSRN
Outline: as §1

CRX = CRX (Homo sapiens, UniProt O43186 1-299); conditions: protein: recombinant; tags: N-terminal GST; dsDNA, one strand shown
Chain of CRX (O43186 whole entry): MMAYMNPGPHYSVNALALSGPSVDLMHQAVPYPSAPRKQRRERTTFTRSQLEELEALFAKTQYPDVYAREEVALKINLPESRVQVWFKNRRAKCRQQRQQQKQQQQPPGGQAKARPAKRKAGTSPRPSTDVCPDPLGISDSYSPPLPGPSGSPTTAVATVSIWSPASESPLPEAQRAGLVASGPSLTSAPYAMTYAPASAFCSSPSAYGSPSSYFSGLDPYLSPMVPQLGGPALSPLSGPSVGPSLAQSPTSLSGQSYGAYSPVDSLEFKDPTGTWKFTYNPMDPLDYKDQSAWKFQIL
Outline: as §1

ETV1 = ETV1 (Homo sapiens, UniProt P50549 1-477); conditions: protein: recombinant; tags: N-terminal GST; dsDNA, one strand shown
Chain of ETV1 (P50549 whole entry): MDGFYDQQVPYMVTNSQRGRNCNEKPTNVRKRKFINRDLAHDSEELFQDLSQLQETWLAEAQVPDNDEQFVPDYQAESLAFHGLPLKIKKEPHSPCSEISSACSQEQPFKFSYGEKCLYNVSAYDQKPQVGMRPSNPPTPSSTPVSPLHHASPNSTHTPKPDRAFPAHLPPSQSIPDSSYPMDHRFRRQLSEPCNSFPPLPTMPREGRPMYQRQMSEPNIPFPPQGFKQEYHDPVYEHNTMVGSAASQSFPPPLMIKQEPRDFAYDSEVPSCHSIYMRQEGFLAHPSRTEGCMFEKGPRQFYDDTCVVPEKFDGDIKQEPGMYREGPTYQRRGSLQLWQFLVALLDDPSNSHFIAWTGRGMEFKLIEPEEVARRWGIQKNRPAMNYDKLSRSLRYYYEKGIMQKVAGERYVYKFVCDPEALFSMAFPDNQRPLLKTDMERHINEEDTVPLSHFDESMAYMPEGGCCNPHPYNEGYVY
Outline: as §1

Sequence	binding signal (FEV)	binding signal (ETV5)	binding signal (HSF1)	binding signal (SPIC)	binding signal (ELF4)	binding signal (ELK4)	binding signal (ETV2)	binding signal (ELF3)	binding signal (CRX)	binding signal (ETV1)
ATTCAT	1.11 fold enrichment (6-mer frequency, TF over GST control)	1.21 fold enrichment (6-mer frequency, TF over GST control)	1.12 fold enrichment (6-mer frequency, TF over GST control)	1.24 fold enrichment (6-mer frequency, TF over GST control)	1.17 fold enrichment (6-mer frequency, TF over GST control)	1.18 fold enrichment (6-mer frequency, TF over GST control)	1.15 fold enrichment (6-mer frequency, TF over GST control)	1.22 fold enrichment (6-mer frequency, TF over GST control)	1.16 fold enrichment (6-mer frequency, TF over GST control)	1.18 fold enrichment (6-mer frequency, TF over GST control)
GTTCTC	1.32 fold enrichment (6-mer frequency, TF over GST control)	1.32 fold enrichment (6-mer frequency, TF over GST control)	2.29 fold enrichment (6-mer frequency, TF over GST control)	1.36 fold enrichment (6-mer frequency, TF over GST control)	1.28 fold enrichment (6-mer frequency, TF over GST control)	1.27 fold enrichment (6-mer frequency, TF over GST control)	1.33 fold enrichment (6-mer frequency, TF over GST control)	1.3 fold enrichment (6-mer frequency, TF over GST control)	1.28 fold enrichment (6-mer frequency, TF over GST control)	1.34 fold enrichment (6-mer frequency, TF over GST control)
CTTCAA	1.33 fold enrichment (6-mer frequency, TF over GST control)	1.28 fold enrichment (6-mer frequency, TF over GST control)	1.38 fold enrichment (6-mer frequency, TF over GST control)	1.32 fold enrichment (6-mer frequency, TF over GST control)	1.29 fold enrichment (6-mer frequency, TF over GST control)	1.52 fold enrichment (6-mer frequency, TF over GST control)	1.46 fold enrichment (6-mer frequency, TF over GST control)	1.37 fold enrichment (6-mer frequency, TF over GST control)	1.22 fold enrichment (6-mer frequency, TF over GST control)	1.36 fold enrichment (6-mer frequency, TF over GST control)
TTCAAA	1.25 fold enrichment (6-mer frequency, TF over GST control)	1.26 fold enrichment (6-mer frequency, TF over GST control)	1.25 fold enrichment (6-mer frequency, TF over GST control)	1.35 fold enrichment (6-mer frequency, TF over GST control)	1.26 fold enrichment (6-mer frequency, TF over GST control)	1.33 fold enrichment (6-mer frequency, TF over GST control)	1.34 fold enrichment (6-mer frequency, TF over GST control)	1.43 fold enrichment (6-mer frequency, TF over GST control)	1.28 fold enrichment (6-mer frequency, TF over GST control)	1.32 fold enrichment (6-mer frequency, TF over GST control)
ATCTTC	1.39 fold enrichment (6-mer frequency, TF over GST control)	1.6 fold enrichment (6-mer frequency, TF over GST control)	2.15 fold enrichment (6-mer frequency, TF over GST control)	1.49 fold enrichment (6-mer frequency, TF over GST control)	1.31 fold enrichment (6-mer frequency, TF over GST control)	1.56 fold enrichment (6-mer frequency, TF over GST control)	1.75 fold enrichment (6-mer frequency, TF over GST control)	1.69 fold enrichment (6-mer frequency, TF over GST control)	1.98 fold enrichment (6-mer frequency, TF over GST control)	1.63 fold enrichment (6-mer frequency, TF over GST control)
TTAGCA	1.23 fold enrichment (6-mer frequency, TF over GST control)	1.15 fold enrichment (6-mer frequency, TF over GST control)	1.7 fold enrichment (6-mer frequency, TF over GST control)	1.22 fold enrichment (6-mer frequency, TF over GST control)	1.33 fold enrichment (6-mer frequency, TF over GST control)	1.33 fold enrichment (6-mer frequency, TF over GST control)	1.27 fold enrichment (6-mer frequency, TF over GST control)	1.3 fold enrichment (6-mer frequency, TF over GST control)	2.38 fold enrichment (6-mer frequency, TF over GST control)	1.32 fold enrichment (6-mer frequency, TF over GST control)
ATTAAT	1.16 fold enrichment (6-mer frequency, TF over GST control)	1.26 fold enrichment (6-mer frequency, TF over GST control)	2.47 fold enrichment (6-mer frequency, TF over GST control)	1.18 fold enrichment (6-mer frequency, TF over GST control)	1.19 fold enrichment (6-mer frequency, TF over GST control)	1.23 fold enrichment (6-mer frequency, TF over GST control)	1.25 fold enrichment (6-mer frequency, TF over GST control)	1.05 fold enrichment (6-mer frequency, TF over GST control)	3.95 fold enrichment (6-mer frequency, TF over GST control)	1.25 fold enrichment (6-mer frequency, TF over GST control)
